# Cav3 T inh: inhibitors of human Cav3.2 T-type calcium channel; Cav3.2-expressing cells, Fluo-4 calcium fluorescence FDSS; active compounds read low; B-score at 10 µM; 100,000 compounds, 4% hits; AID 449739;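 active = single-dose well whose peak fluorescence ratio is a statistical outlier from its plate by either plate-standardised score or position-corrected B-score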
# PostGolgi ctrl: yeast control strain growth, post-Golgi counter-screen; efflux-deficient yeast background strain, growth absorbance A615, 16 h; inhibition, % at 10 µM; 98,000 compounds, 5% hits; AID 738
# Pyk2 oligo antag: Pyk2 (human) oligomerization antagonism; 99,000 compounds, 0.83% hits; Q293 cells, Pyk2 FERM NanoBiT luminescence; active compounds read low; z-score (the deposit names both 25 µM and 10 µM); AID 1347419;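 active = Z-score of -3 or lower, scaled per plate to the spread of control and sample wells; inactive = z-score above -3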;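 also: negative z-score means lost luminescence so less FERM oligomerization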
# PostGolgi yeast: growth inhibition of a yeast mutant, post-Golgi transport screen. inhibition, % at 10 µM. post-Golgi transport phenotypic cell assay. 98,000 compounds, 0.9% hits;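 also: yeast cells grown in 1536-well plates; yeast grown about 18 h at 30C before absorbance read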
# Numbers without * were called inactive; . = no result shown. An excerpt weighted towards active compounds, which were near 8% of everything screened. Rule as the data show it, unless noted: active = inhibition above about 30%; inactive = the rest.
SMILES,Cav3 T inh,PostGolgi ctrl,Pyk2 oligo antag,PostGolgi yeast
Clc1ccc(OCc2nn3c(C4CCCCC4)nnc3s2)cc1,-2.7,42*,1.7,12
CCOC(=O)c1c(CN2CCOCC2)n(-c2ccccc2)c2cc(Br)c(OC)cc12,-3,54*,-0.47,-1
Clc1cccc(CSc2nnc(-c3c[nH]c4ccccc34)o2)c1,-0.14,25,-1,-6
C=CCOC(=O)C1=C(C)NC(C)=C(C(=O)OCC=C)C1c1ccc(O)cc1,-0.47,.,-3.5*,.
CCOC(=O)Cc1csc(NC(=O)CC(C)(C)C)n1,-0.096,-1,0.84,1
O=C1N(c2ccccc2)C2CS(=O)(=O)CC2N1c1ccc(Br)cc1 (configuration not stated),-2.4*,2,-0.46,3
CCN(Cc1ccccc1)S(=O)(=O)c1ccc(S(=O)(=O)N(Cc2cccc(OC)c2)CC2CCCO2)cc1 (configuration not stated),-6.7*,-2,0.29,1
CCCCNC(=O)CN(CCc1ccccc1)S(C)(=O)=O,-5.3*,3,0.4,-6
Nc1nc(CN2CCN(c3cccc(Cl)c3)CC2)nc(N2CCCc3ccccc32)n1,-2.6,42*,3.1,4
COC(C[C@@H]1O[C@H]1[C@@H](O)COCc1ccccc1)OC,-1.2,.,.,.
O=C(Cc1cccc2ccccc12)NNC(=O)Nc1cccc(Cl)c1,-7.9*,-4,-0.14,16
Oc1ccc2ccccc2c1/C=N/c1nc2c(s1)CCCC2,-0.042,2,0.71,-2
O=C(c1ccc(C(=O)N2CCCCCC2)cc1)N1CCCCCC1,0.51,.,-0.19,.
CCn1c(SCC(=O)c2[nH]c(C)c(C(C)=O)c2C)nnc1-c1ccccc1,1.6,1,0.18,9
CNC(=O)C1CC(=O)N/C(=N/N=C(\C)c2cccs2)S1 (configuration not stated),0.066,9,0.05,0
C=CCn1c(SCCOc2ccc(OC)cc2)nnc1C(C)NC(=O)Cc1ccc(OC)cc1 (configuration not stated),-1.1,7,-1.1,-11
CCO[C@H]1OC(C(N)=O)=C[C@@H](C2CC2)[C@@H]1CCCO,0.58,.,.,.
Cc1ccc(Nc2nc(Cl)nc(N(C)C#N)n2)cc1,4*,3,1.3,13
Oc1ccc2ccccc2c1C=Nc1ccccc1-c1nc2ccccc2[nH]1,.,17,-1.6,1
O=C1CSC(c2ccc(F)cc2)N1c1nnc(C23CC4CC(CC(C4)C2)C3)s1 (configuration not stated),0.26,17,.,2
Cc1c(Cl)c(C(F)(F)F)nn1CC(=O)N1CCSCC1,-0.09,-8,-0.19,3
O=C(CSc1nnc(-c2ccccc2)c(-c2ccccc2)n1)N1CCc2ccccc21,-4.5*,17,-2.2,16
COc1ccc(-c2cc(-c3ccc(Br)cc3)nc3ncnn23)cc1OC,-0.99,8,0.24,19
Brc1ccc(-c2cn3c(n2)CCc2ccc4cccnc4c2-3)cc1,0.082,59*,0.63,52*
O=C(c1cccs1)N1CCCC(c2ccccc2)C1 (configuration not stated),-0.76,37*,-0.94,-2
SMILES,Cav3 T inh,PostGolgi ctrl,Pyk2 oligo antag,PostGolgi yeast
COc1ccccc1NC(=O)N(Cc1ccco1)Cc1cc2c(C)ccc(C)c2[nH]c1=O,-6*,.,1.3,.
CCC(C)(C)n1nnnc1C(c1ccc(O)c(OC)c1)N1CCN(c2nc3ccccc3s2)CC1 (configuration not stated),-2.6,8,-1.2,3
Cc1nnc(SCC(=O)c2c(N)n(C)c(=O)n(C)c2=O)n1Cc1ccccc1,0.48,-7,-0.59,-6
CN(/C(=N\S(=O)(=O)c1ccccc1)C(F)(F)F)c1ccccc1,.,-6,-0.48,-7
CC(C)NC(=O)c1cnc(Sc2ncc(C(F)(F)F)cc2Cl)n1C,0.35,9,0.65,-2
COC(=O)N/N=C/c1ccc(-c2cc(Cl)cc(Cl)c2)o1,.,.,-0.72,.
COc1ccc2cc(C#N)c(N3CCN(Cc4nnnn4CCC(C)C)CC3)nc2c1,-1,34*,0.05,-3
N#CCc1ccc(NC(=O)Nc2cccc(Cl)c2)cc1,-0.17,31*,-1.4,-1
CCn1cc(C(=O)OCC(=O)OC2CC(C)CCC2C(C)C)c(=O)c2ccc(C)nc21 (configuration not stated),-6.4*,15,-0.89,-8
CCC(=O)NCCSc1c[nH]c2ccccc12,0.11,3,0.4,2
O=C(Nc1cccc(Cl)c1)N1CCN(C/C=C/c2ccccc2)CC1,-6*,4,-0.1,40*
CC1=CC(C)(C)Nc2ccc(OC(=O)CN3C(=O)c4cccc5cccc(c45)C3=O)cc21,.,-8,.,33*
CN(Cc1ccccc1)c1nc2c(c(=O)n(C)c(=O)n2C)n1CCCc1ccccc1,-6.3*,43*,-0.63,0
C(=N\c1ncnc2sccc12)/NOCc1ccccc1,-0.084,66*,0.53,22
COc1cccc(NC(=O)CSc2nnc(-c3ccc(C)cc3)o2)c1,-0.11,8,.,9
CCOC(=O)c1c(C)[nH]c(N=Nc2ccccc2C)c1C,-1.1,21,-1,-3
COc1ccc(OC)c(C(=O)CSc2nnc(Cc3cccs3)n2CCc2ccccc2)c1,-1.4,16,-0.84,0
Cc1ccc(-c2ccc(/C=N/N3C(=O)C4C5C=CC(C6CC56)C4C3=O)o2)c([N+](=O)[O-])c1 (configuration not stated),-5.1*,7,-0.51,-8
CSc1cccc(NC(=O)C2CCCN(S(=O)(=O)c3ccc(F)cc3)C2)c1 (configuration not stated),-6.3*,11,-0.51,3
COc1ccc(NC(=O)OCC(C)C)cc1OC,0.047,26,-0.33,10
CCOC(=O)c1nnc(-c2cccs2)nc1Oc1ccc(Cl)cc1,-1,47*,0.34,22
Cc1cccnc1Nc1nc(-c2ccccn2)cs1,-1.2,52*,-0.94,101*
COc1cccc(NC(=S)NCCC(c2ccccc2)c2ccccc2)c1,-6.9*,16,-0.83,-12
CCOc1ccc(N=C2NC(=O)S/C2=C\c2ccc(Cl)cc2)cc1,0.043,0,0.42,-10
Cc1nnc(NC(=O)CSc2nnc(Cc3cccn3C)n2CCc2ccccc2)s1,0.38,2,0.31,0
SMILES,Cav3 T inh,PostGolgi ctrl,Pyk2 oligo antag,PostGolgi yeast
Cc1ccc(C)c(NC(=O)c2nnn(Cc3ccccc3)c2N)c1,-1.1,26,-1.2,2
CN1c2ccccc2C(O)=C(C(=S)Nc2ccc(F)c(Cl)c2)S1(=O)=O,-11*,20,-0.58,17
CC(C)(C)c1cc(C(=O)N/N=C/c2ccc(O)cc2)n(-c2ccccc2)n1,.,.,-1.8,.
CCOc1ccc(-c2nc(-c3ccccc3C)no2)cc1,0.23,.,.,.
Cc1cc(C)nc(NC(=NCCc2c[nH]c3ccccc23)NC(=O)c2ccco2)n1,0.11,42*,-2.7,11
COc1ccc(S(=O)(=O)O/N=C2\CCCc3ccccc32)cc1,.,-2,0.32,13
COc1cccc(C(C(=O)Nc2ccc(F)cc2)N(C(=O)Cn2nnc3ccccc32)C2CC2)c1 (configuration not stated),-0.98,12,1.2,5
COC(=O)C1CSC(C(=O)OC)N1C(=O)Nc1c(C)cccc1C (configuration not stated),0.078,38*,-0.16,-5

# Bioassay records: PubChem BioAssay, several laboratories
